HCMV inh – qHTS Assay for inhibitors of the human cytomegalovirus (HCMV). HFF cells, HCMV-luciferase reporter, 72 h; hits give low values. activity change, negative = inhibition, % at 57.5 µM. 410,000 compounds, 4.5% hits; in the data active means activity change below about -60%; inconclusive means no clear call, values can overlap the other calls; inactive means above about -39%
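Two compound doses tested in HFFs infected with HCMV-luciferase, MOI 1 PFU/cell, 72 h at 37C. Lysate luminescence read with OneGlo; data normalized against buffer-only and 10uM Salinomycin inhibitor controls.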
Marburg entry inh – qHTS for inhibitors of binding or entry into cells for Marburg Virus | Marburg virus pseudotyped entry inhibition, cell reporter | Potency, µM (highest dose often 37.8 µM), without a hit: at the top dose activity change, negative = inhibition, most hits filed as inhibitors | 300,000 compounds, 1.8% hits | AID 540276, 2011; calls by dose curve; tested in HEK293 cells; further: potency means the concentration at half of the fitted maximal effect
VACV Venus inh – qHTS for Stage-Specific Inhibitors of Vaccinia Orthopoxvirus: Venus Reporter Primary qHTS | 330,000 compounds, 0.46% hits | Potency, µM (series often up to 36.5 µM), inactives show at the highest dose activity change, negative = inhibition, hits mostly inhibitors | Vaccinia virus Venus reporter expression, fluorescence; calls by dose curve; tested in A549 cells; further: potency means the concentration at half of the fitted maximal effect; nearly all actives have a fitted effect of over 30% in size
Vaccinia mCherry – qHTS for Stage-Specific Inhibitors of Vaccinia Orthopoxvirus: mCherry Reporter Primary qHTS. Vaccinia virus mCherry reporter infection, fluorescence. 310,000 compounds, 0.63% hits. Potency, µM (titrated, usually from 36.5 µM), without a hit: at the highest dose activity change, negative = inhibition, hits mostly inhibitors. AID 720579, 2013; calls by dose curve; tested in A549 cells; further: potency means the concentration at half of the fitted maximal effect; nearly all actives have a fitted effect of over 35% in size
HCV inh – qHTS Assay for Inhibitors of Hepatitis C Virus (HCV); AID 651820, 2012; Huh7.5.1 HCVcc-Cre infection, luciferase reporter, 44 h; 340,000 compounds, 3.4% hits; Potency, µM (doses to about 41.8 µM), without a hit: at the top dose activity change, negative = inhibition, most hits filed as inhibitors; active means well fitted inhibition curve with a large enough effect; inconclusive means small, poorly fitted or top-dose-only effect, or another doubt; inactive means no such curve, though single readings can be large or run the other way; further: potency means the concentration at half of the fitted maximal effect
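Whole-lifecycle infectious HCVcc-Cre system; cells 1,000/well, compound then virus (~0.5 moi) added 4 h after plating, 44 h culture. Luciferase read 15 sec following 15 min substrate incubation, room temp.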
LASV entry inh – qHTS for Inhibitors of binding or entry into cells for Lassa Virus; Lassa virus pseudotype entry inhibition, cell reporter; Potency, µM (titrated, usually from 37.9 µM), for the others: at the highest dose activity change, negative = inhibition, hits mostly inhibitors; 300,000 compounds, 1.2% hits; AID 540256, 2011; calls by dose curve; tested in HEK293 cells; further: potency means the concentration at half of the fitted maximal effect; nearly all actives have a fitted effect of over 50% in size
* = called active by the depositor; i = inactive; ? = inconclusive; · = no result given; ! = not confirmed by another sample; [ ] = dose if it differs, or a comment. In the library only some 7.8% were active in any assay of this set; here they are far more common. On the % scale 0 is the no-effect control and ±100 the full control effect.

SMILES | HCMV inh | Marburg entry inh | VACV Venus inh | Vaccinia mCherry | HCV inh | LASV entry inh
CC(NCc1cc(Br)ccc1OCC(=O)NCc1ccccc1)c1ccccc1 (stereo not given) | -76.4* | · | · | · | ? | ·
Cc1c(Cl)cccc1NC(=S)NCc1ccccc1 | -78.2* | 1.5% | -14.1% | -13.9% | -17.4% | 6.9%
COc1ccc(-c2nc3ccc(NC(=O)COC(C)=O)cc3c(=O)n2Cc2ccccc2)cc1COc1ccc(NC(C)=O)cc1 | · | · | -11.2% | i | · | ·
COc1cccc(N2C(=O)NC(=O)/C(=C/c3ccc4c5c(cccc35)CC4)C2=O)c1 | -100.8* | · | · | · | 7.7% | ·
CCc1ccc(CNC(=O)c2cnc3c(C)cccn3c2=O)cc1 | -0.2 | · | -1.9% | -12.2% | · | ?
COc1cccc(C2C(C#N)=C(N)OC3=C2C(=O)CC(c2ccco2)C3)c1OCc1ccc(F)cc1 (stereo not given) | -4.8 | 15.8µM*! | -11.1% | -27.6% | ? | ?
CN1CCN(C(c2ccc(F)cc2)c2nnnn2Cc2cccs2)CC1 (stereo not given) | -17.3 | ? | -16.4% | i | -6.9% | 22.3%
CCOC(=O)[C@H]1[C@H]2COc3ccc(OC)cc3[C@@H]2N2C(=O)c3cc(OC)ccc3NC(=O)[C@@]12C | -15.2 | · | -13.0% | -1.7% | -5.5% | ·
O=S(=O)(c1ccccc1)N1N=C(c2ccc(Cl)cc2)CC1c1ccco1 (stereo not given) | -32.8 | 10µM* | -29.4% | -13.0% | ? | ?
Fc1cccc(-c2cc3cnc(Nc4ccc(C(F)(F)F)cc4)cc3[nH]2)c1 | -7.4 | · | · | · | · | ·
Cc1ccc(-c2nn3c(C)nnc3s2)cc1NC(=O)c1ccc(Br)o1 | 13.2 | · | -4.9% | -4.8% | 10.1% | ·
O=c1c2ccccc2sn1-c1ccccc1F | -108.7* | · | ? | -14.3% | · | ·
O=C(Cc1ccc([N+](=O)[O-])cc1)NCCc1c[nH]c2ccccc12 | 5.0 | · | · | · | · | ·
COc1ccc(S(=O)(=O)N2CCC(C(=O)NCCc3ccc(OC)c(OC)c3)CC2)cc1 | -5.1 | · | -14.8% | i | · | ·
CC(C)c1nnc(NC(=O)c2nc(S(=O)(=O)Cc3ccc(F)cc3)ncc2Cl)s1 | -101.9* | ? | -6.3% | i | ? | ?
COc1ccc(/C=C/C(=O)C2CC2)cc1COc1cccc(C)c1C | 25.3 | ? | -18.0% | -14.9% | ? | 7.08µM*
COCCNCc1ccc(C(C)C)cc1 | -25.7 | · | -9.8% | i | 7.0% | ·
COc1ccc(Cc2nnc(-c3ccccc3)o2)cc1 | 19.1 | 5.0%[46.1 µM] | 10.6% | -10.5% | 3.2% | 0.9%[46.1 µM]
NC(=O)c1sc2nc(-c3ccccc3)c3c(c2c1N)CCCC3 | -60.6* | · | · | · | -21.6% | ·
CCc1cc(C(=O)N2CCCC(N3CCN(c4cccc(C(F)(F)F)c4)CC3)C2)n(C)n1 (stereo not given) | ? | · | · | · | 10µM* | ·
c1ccc2nc(-c3ccc(N4CCOCC4)cc3)ccc2c1 | -26.7 | 2.31µM* | · | · | ? | 3.66µM*
Cc1ccc(C(=O)/C=C/c2ccc(F)cc2)o1 | ? | ? | ? | -19.5% | -11.4% | ?
CCN(CC)C(=O)c1cc2c(=O)n3cccc(C)c3nc2s1 | 108.8 | ? | 0.8% | -15.6% | -18.0% | 15.8%
CC(C)CC1NC(=O)N(CC(=O)N2c3ccccc3NC(=O)C2(C)C)C1=O (stereo not given) | -30.0 | ? | -4.5% | i | -1.1% | 24.2%[46.1 µM]
COC(=O)[C@]12OC[C@]34C([C@@H](O)[C@@H]1O)[C@]1(C)CC(=O)C(O)=C(C)[C@@H]1C[C@H]3OC(=O)[C@H](O)[C@@H]24 (stereo not given in full) | ? | · | 0.891µM* | ? | ? | ·
SMILES | HCMV inh | Marburg entry inh | VACV Venus inh | Vaccinia mCherry | HCV inh | LASV entry inh
O=C(NP(=O)(N1CCCC1)N1CCCC1)C1=C(N2CCOCC2)/C(=C/c2cccc([N+](=O)[O-])c2)CC1 | 0.4 | 3.5%[46.1 µM] | -2.4% | -12.4% | 3.3% | 19.9%
O=C(Nc1ccc2nc3n(c(=O)c2c1)CCCCC3)C(=O)Nc1ccccc1F | 19.4 | -13.9%[46.1 µM] | -17.9% | -18.4% | · | -22.4%[46.1 µM]
Cc1csc2ncnc(N3CCN(C(=S)Nc4ccc(C(F)(F)F)cc4)CC3)c12 | -71.0* | · | · | · | -7.9% | ·
CCCCN(C)CCCNC(=O)c1cc(-c2ccc(Br)s2)nc2ccccc12 | -68.1* | 12.5%[46.1 µM] | -11.8%[7.34 µM] | -14.8%[7.34 µM] | · | ?
CCOC(=O)[C@]12Cc3ccccc3[C@H]1N(Cc1ccccc1)C(=O)c1cc(OC)ccc12 | 12.4 | · | -5.0% | 11.6% | · | ·
O=C(Nc1ccccc1)NN(C(=O)CCl)c1ccccc1 | -101.7* | ? | ? | ? | ? | ?

Screens: PubChem, National Center for Advancing Translational Sciences (NCATS)
